The source of these data is PubChem BioAssay (EPA / NIEHS).

Broadly, the AC50 is the concentration giving half of the maximal activity seen.

“And” between values parts separate entries of the source, which are not always exact repeats. Equal entries are not always repeated. Some structures have more than one record in an assay (separate samples or runs), and their calls can disagree. The source made the active and inactive calls. How the source made its calls: active means hit-call score of the fitted dose curve at least 0.9, where 1 is the maximum; inactive means score below 0.9.

The nature of experiment [1]: APR_HepG2_P-H2AX_72hr: Apredica 72-hour HepG2 Assay for H2AX Phosphorylation (AID 2282916).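 Further: phospho-histone H2A.x immunostain intensity per cell marking DNA damage.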 The settings on record: imaging, actives raise or lower the signal. A digest of the protocol: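 Readout: phospho-H2A.x immunofluorescence (FITC secondary) plus Hoechst nuclear stain, high-content imaging at 20x, six fields/well. HepG2, 72 hr compound exposure, 0.39–200 uM, final DMSO 0.5% v/v. Gain or loss fitted relative to DMSO baseline.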

The nature of experiment [2]: APR_HepG2_MitoMembPot_72hr: Apredica 72-hour HepG2 Assay for Mitochondrial Membrane Potential (AID 2282917). The settings on record: imaging, actives raise or lower the signal. A digest of the protocol: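 HepG2 cells dosed 72 hr with compound at 0.39–200 uM in duplicate, 0.5% v/v DMSO final. Mitochondria stained with 250 nM MitoTracker Red CMXRos for 30 min before formaldehyde fixation, imaged by high-content fluorescence; bidirectional fit versus DMSO.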

Experiment [3] is described as follows: APR_HepG2_MitoticArrest_72hr: Apredica 72-hour HepG2 Assay for Mitotic Arrest (AID 2282918). The settings on record: high-content imaging, actives raise or lower the signal. A digest of the protocol:
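HepG2, 72 hr exposure, 0.39–200 uM in duplicate, 0.5% v/v DMSO final. Formaldehyde-fixed, Triton-permeabilized, anti-phospho-histone H3/FITC plus Hoechst. ArrayScan imaging at 20x; curves fit bidirectionally against DMSO baseline.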

Experiment [4] can be described thus: APR_HepG2_MicrotubuleCSK_72hr: Apredica 72-hour HepG2 Assay for Microtubule CSK Stabilty (AID 2282919). The settings on record: HepG2 microtubule cytoskeleton, high-content imaging, actives raise or lower the signal. In short, it runs like this:
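HepG2, 72 hr cmpd exposure, 0.39–200 uM (10 pts, duplicate), 0.5% DMSO. 3.7% formaldehyde fix, 0.5% Triton perm, anti-alpha-tubulin/Cy5 plus Hoechst. HCS fluorescence intensity; bidirectional fit vs DMSO baseline; taxol as positive control.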

Experiment [5] in a line: APR_HepG2_P-H2AX_24hr: Apredica 24-hour HepG2 Assay for H2AX Phosphorylation (AID 2282920). Conditions: high-content imaging, actives raise or lower the signal. In short, it runs like this:
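HCS fluorescence imaging of phospho-H2A.x immunostain (with Hoechst 33342 nuclear counterstain) in HepG2 after 24 hr compound exposure; 10 concentrations, 0.39–200 uM, duplicate wells, 0.5% v/v DMSO. Gain or loss of signal fitted relative to DMSO baseline.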

A short description of experiment [6]: APR_HepG2_StressKinase_72hr: Apredica 72-hour HepG2 Assay for Stress Kinase (AID 2282921). The settings on record: HepG2 stress kinase (phospho-c-Jun) imaging, actives raise or lower the signal. A digest of the protocol:
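Phospho-c-Jun immunofluorescence measured by high-content imaging at 20x, six fields per well; bidirectional curve fitting against DMSO as baseline. Dosing: 0.39–200 uM, 72 h, 0.5% DMSO final.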

A short description of experiment [7]: APR_HepG2_StressKinase_24hr: Apredica 24-hour HepG2 Assay for Stress Kinase (AID 2282922). Conditions: HepG2 stress kinase (phospho-c-Jun) imaging, actives raise or lower the signal. A digest of the protocol: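 Read-out: phospho-c-Jun immunofluorescence (Cy3 secondary) quantified by high-content imaging at 20x, nuclei defined by Hoechst 33342. Human HepG2 liver cells dosed 24 hr, 0.39–200 uM, DMSO 0.5% v/v; gain or loss of signal fitted relative to DMSO.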

Experiment [8] can be described thus: APR_HepG2_MitoMass_72hr: Apredica 72-hour HepG2 Assay for Mitochondrial Mass (AID 2282924).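 Further: MitoTracker Red CMXRos stain intensity per cell imaged as mitochondrial mass.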 Conditions: high-content imaging, actives raise or lower the signal. In short, it runs like this:
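Read-out: MitoTracker Red fluorescence intensity from automated imaging (20x, six fields per well) in human HepG2 liver cells. Dosing ran 72 hr, 0.39–200 uM, 0.5% DMSO; bidirectional curve fitting versus DMSO baseline.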

Experiment [9] can be described thus: APR_HepG2_NuclearSize_72hr: Apredica 72-hour HepG2 Assay for Nuclear Size (AID 2282925). The settings on record: high-content imaging, actives raise or lower the signal. In short, it runs like this: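 Read-out: nuclear diameter from Hoechst 33342 images (ArrayScan, 20x, six fields/well), via cell-cycle image analysis. HepG2 were dosed 0.39–200 uM for 72 hr in 0.5% DMSO. Bidirectional fit relative to DMSO.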

A short description of experiment [10]: ATG_CRE_CIS: Attagene CIS-FACTORIAL HepG2 Assay for human cAMP Responsive Element (CRE) binding protein 3 (AID 2282926). Conditions: HepG2 CRE cis-reporter, Attagene multiplexed mRNA; actives raise or lower the signal. In short, it runs like this: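 Readout: fluorescently labelled reporter transcripts resolved by capillary electrophoresis after RT-PCR, taken 24 h post-dosing in transfected HepG2. Endogenous transcription factor activity drives each cis-element reporter; gain or loss of signal fitted relative to DMSO control.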

Experiment [11] addresses CCAAT/enhancer-binding protein beta (Homo sapiens) (UniProt P17676). Put plainly: ATG_C_EBP_CIS: Attagene CIS-FACTORIAL HepG2 Assay for human CCAAT/Enhancer Binding Protein (C/EBP) beta (AID 2282927). Conditions: HepG2 Attagene cis-factorial transcription factor reporter; actives raise or lower the signal. In short, it runs like this: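 HepG2, transient MRTU transfection, 24 h treatment. RT-PCR plus CE fluorescence; DMSO negative control, bidirectional fit.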

A short description of experiment [12]: ATG_CMV_CIS: Attagene CIS-FACTORIAL HepG2 Assay for human CMV (Internal Marker) (AID 2282928).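 Further: endpoint acts as a background internal control marker rather than a target.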 Conditions: HepG2 CMV promoter reporter, transcription factor profiling; actives raise or lower the signal. In short, it runs like this:
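Readout: fluorescent reporter cDNA fragments separated by capillary electrophoresis after RT-PCR and HpaI cut. Cells: HepG2 carrying transfected cis-promoter reporter constructs, dosed 24 h. Endpoint serves as background internal-marker control, fit bidirectionally versus DMSO.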

Experiment [13] can be described thus: ATG_DR4_LXR_CIS: Attagene CIS-FACTORIAL HepG2 Assay for human Liver X Receptor (LXR), DR4 submotif (AID 2282929). Conditions: HepG2 Attagene DR4 cis-reporter, mRNA transcription; actives raise or lower the signal. A digest of the protocol:
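HepG2 cells were transiently transfected with multiple cis-regulated reporter units and dosed for 24 hours. The DR4 reporter mRNA was quantified by RT-PCR, 6-FAM labelling and capillary electrophoresis. Bidirectional fits used DMSO as baseline.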

The target of experiment [14] is Aryl hydrocarbon receptor (Homo sapiens) (UniProt P35869). Nature of the experiment: ATG_Ahr_CIS: Attagene CIS-FACTORIAL HepG2 Assay for human Aryl Hydrocarbon Receptor (Ahr) (AID 2282930). The settings on record: HepG2 AhR cis-factorial reporter transcription; actives raise or lower the signal. A digest of the protocol: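 Endogenous factor activity is tracked through cis-promoter reporter units transfected into HepG2 cells. Transcript levels at 24 h are read by fluorescent RT-PCR and capillary electrophoresis, with activity in either direction scored relative to DMSO.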

The nature of experiment [15]: ATG_AP_2_CIS: Attagene CIS-FACTORIAL HepG2 Assay for human Activator Protein 2 (AP-2) (AID 2282932). The settings on record: HepG2 AP-2 cis-reporter, Attagene transcription factor profiling; actives raise or lower the signal. A digest of the protocol:
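Read-out: fluorescent reporter mRNA via RT-PCR and capillary electrophoresis, 24 h post-dose in transiently transfected HepG2. Endogenous factors drive cis-promoter reporters; gain or loss of signal fitted bidirectionally against DMSO.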

Experiment [16] is described as follows: ATG_BRE_CIS: Attagene CIS-FACTORIAL HepG2 Assay for human Bone Morphogenetic Protein (BMP) Response Element (BRE) (AID 2282933). The settings on record: HepG2 BMP response element reporter, Attagene transcription factor profiling; actives raise or lower the signal. In short, it runs like this:
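After a 24 h chemical treatment, transiently transfected HepG2 cells were lysed for RNA; reporter transcripts were quantified by fluorescent RT-PCR and capillary electrophoresis, normalised to DMSO.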

Experiment [17] concerns the target Retinoic acid receptor alpha (Homo sapiens) (UniProt P10276). Put plainly: ATG_DR5_RAR_CIS: Attagene CIS-FACTORIAL HepG2 Assay for human Retinoic Acid Receptor Alpha (RARE), DR5 submotif (AID 2282934). The settings on record: HepG2 Attagene cis-factorial RARE DR5 reporter, mRNA; actives raise or lower the signal. A digest of the protocol:
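After 24 h of chemical exposure, transiently transfected HepG2 cells were lysed for total RNA; the DR5-regulated reporter transcript was quantified via RT-PCR and capillary electrophoresis, with activity fitted bidirectionally against DMSO.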

Experiment [18] deals with Transcription factor E2F1 (Homo sapiens) (UniProt Q01094). Nature of the experiment: ATG_E2F_CIS: Attagene CIS-FACTORIAL HepG2 Assay for human E2F Transcription Factor 1 (AID 2282935). The settings on record: HepG2 Attagene cis-reporter, E2F reporter RNA transcripts; actives raise or lower the signal. In short, it runs like this:
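Transient MRTU transfection of HepG2; 24 h compound exposure; RNA → oligo(dT) RT → PCR → FAM label → HpaI cut → CE fluorescence. Gain/loss of signal fit against DMSO.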

A short description of experiment [19]: APR_HepG2_p53Act_72hr: Apredica 72-hour HepG2 Assay for p53 Activation (AID 2282923).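 Further: average cellular p53 protein immunofluorescence intensity in HepG2 cells.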 Conditions: high-content imaging, actives raise or lower the signal. A digest of the protocol: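 Readout: p53 immunofluorescence quantified by automated high-content imaging at 20x, six fields per well, nuclei located via Hoechst. Dosing ran 72 hr over ten concentrations from 0.39 to 200 uM; bidirectional curve fitting against DMSO baseline.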

Experiment [20] is described as follows: ATG_AP_1_CIS: Attagene CIS-FACTORIAL HepG2 Assay for human Activator Protein 1 (AP-1) (AID 2282931). The settings on record: HepG2 Attagene cis-factorial AP-1 reporter mRNA; actives raise or lower the signal. In short, it runs like this: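 HepG2 cells transiently transfected with cis-element-driven reporter transcription units, dosed for 24 hours. Reporter mRNA measured by RT-PCR, 6-FAM labelling, HpaI digestion and capillary electrophoresis. Bidirectional fitting against DMSO baseline.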

Chain of Transcription factor E2F1 (Homo sapiens) (Q01094 whole entry, looked up): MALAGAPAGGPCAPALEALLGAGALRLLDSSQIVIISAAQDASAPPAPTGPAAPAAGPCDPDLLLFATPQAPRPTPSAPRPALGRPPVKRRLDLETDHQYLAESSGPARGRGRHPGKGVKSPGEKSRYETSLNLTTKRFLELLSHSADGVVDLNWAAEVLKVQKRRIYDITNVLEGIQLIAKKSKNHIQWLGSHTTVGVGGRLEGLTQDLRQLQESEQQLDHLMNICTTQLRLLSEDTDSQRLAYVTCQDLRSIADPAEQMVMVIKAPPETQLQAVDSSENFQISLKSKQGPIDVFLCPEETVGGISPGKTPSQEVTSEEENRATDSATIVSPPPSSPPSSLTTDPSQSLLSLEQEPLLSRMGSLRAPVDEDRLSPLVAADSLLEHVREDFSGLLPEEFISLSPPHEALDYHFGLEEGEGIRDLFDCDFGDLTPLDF
Chain of Aryl hydrocarbon receptor (Homo sapiens) (P35869 whole entry, looked up): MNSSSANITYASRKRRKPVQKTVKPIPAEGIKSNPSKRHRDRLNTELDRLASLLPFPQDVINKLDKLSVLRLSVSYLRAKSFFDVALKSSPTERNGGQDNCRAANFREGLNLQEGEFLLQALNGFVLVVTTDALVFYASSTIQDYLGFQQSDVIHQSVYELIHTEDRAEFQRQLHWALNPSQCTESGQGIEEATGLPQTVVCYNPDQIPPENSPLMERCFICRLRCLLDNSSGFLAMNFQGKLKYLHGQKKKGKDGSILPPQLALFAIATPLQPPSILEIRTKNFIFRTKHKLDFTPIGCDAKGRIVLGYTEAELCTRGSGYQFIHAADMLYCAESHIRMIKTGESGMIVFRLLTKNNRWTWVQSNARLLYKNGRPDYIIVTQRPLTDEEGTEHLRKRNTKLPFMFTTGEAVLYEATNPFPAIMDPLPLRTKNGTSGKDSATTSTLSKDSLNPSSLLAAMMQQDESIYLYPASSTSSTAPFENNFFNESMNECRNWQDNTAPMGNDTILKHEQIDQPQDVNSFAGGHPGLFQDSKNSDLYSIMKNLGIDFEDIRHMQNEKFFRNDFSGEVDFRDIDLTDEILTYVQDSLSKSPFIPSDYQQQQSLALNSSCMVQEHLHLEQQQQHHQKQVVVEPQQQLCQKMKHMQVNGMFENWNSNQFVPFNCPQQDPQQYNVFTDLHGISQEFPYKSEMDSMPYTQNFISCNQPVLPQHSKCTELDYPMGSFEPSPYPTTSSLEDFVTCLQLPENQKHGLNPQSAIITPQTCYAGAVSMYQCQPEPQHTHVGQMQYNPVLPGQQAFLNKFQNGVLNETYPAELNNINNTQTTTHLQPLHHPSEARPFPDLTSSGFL
Chain of CCAAT/enhancer-binding protein beta (Homo sapiens) (P17676 whole entry, looked up): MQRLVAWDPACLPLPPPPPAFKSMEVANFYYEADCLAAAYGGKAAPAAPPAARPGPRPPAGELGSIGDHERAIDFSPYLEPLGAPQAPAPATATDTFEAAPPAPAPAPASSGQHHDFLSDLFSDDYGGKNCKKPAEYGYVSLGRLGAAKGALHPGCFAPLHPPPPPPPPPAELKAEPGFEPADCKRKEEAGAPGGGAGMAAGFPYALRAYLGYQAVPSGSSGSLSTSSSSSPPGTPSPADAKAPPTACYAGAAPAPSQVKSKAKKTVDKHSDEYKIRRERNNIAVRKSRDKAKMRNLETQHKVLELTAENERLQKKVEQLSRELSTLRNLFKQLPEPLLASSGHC
Chain of Retinoic acid receptor alpha (Homo sapiens) (P10276 whole entry, looked up): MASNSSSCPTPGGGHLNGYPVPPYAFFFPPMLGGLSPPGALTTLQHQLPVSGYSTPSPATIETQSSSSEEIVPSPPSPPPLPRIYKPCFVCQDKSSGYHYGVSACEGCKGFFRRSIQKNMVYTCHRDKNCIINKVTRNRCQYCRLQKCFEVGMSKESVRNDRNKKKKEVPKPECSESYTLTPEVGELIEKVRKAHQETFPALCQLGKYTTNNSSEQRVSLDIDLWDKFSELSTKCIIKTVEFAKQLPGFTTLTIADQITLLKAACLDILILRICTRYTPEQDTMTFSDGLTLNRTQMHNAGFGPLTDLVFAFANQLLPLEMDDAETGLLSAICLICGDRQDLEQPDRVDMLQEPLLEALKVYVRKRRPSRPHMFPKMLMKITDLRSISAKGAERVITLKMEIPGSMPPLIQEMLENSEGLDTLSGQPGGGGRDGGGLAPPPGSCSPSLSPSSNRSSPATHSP

For `CCc1cnc(C2=NC(C)(C(C)C)C(=O)N2)c(C(=O)O)c1` (configuration not stated), the outcome in [1], in experiment [2], in experiment [3], in experiment [4], in experiment [5] and in experiment [6] was inactive. For the same compound, the call in experiment [7], in experiment [8], in experiment [9], in experiment [10], in [11] and in experiment [12] was inactive. The call in [13], in experiment [14], in experiment [15], in experiment [16], in experiment [17] and in [18] was inactive.

`CON=C(C(=O)OC)c1ccccc1CON=C(C)c1cccc(C(F)(F)F)c1`: the compound was called inactive in experiment [1], in [2], in [3], in experiment [5], in [6] and in experiment [7]. Besides, the compound was classed as inactive in [19], in experiment [8], in experiment [9], in experiment [10], in [12] and in experiment [14]. For the same compound, the compound was classed as inactive in experiment [15], in experiment [17] and in experiment [18]. Further, the AC50 is 0.309 µM (active) in experiment [4], 66.7 µM (active) in experiment [11] and 25 µM (active) in experiment [16].

As for `CCC(CC)Nc1c([N+](=O)[O-])cc(C)c(C)c1[N+](=O)[O-]`, the result in experiment [1], in [2], in experiment [3], in [5], in [6] and in experiment [7] was inactive. The compound was classed as inactive in [19], in experiment [8], in [9], in [10], in [11] and in experiment [12]. Further, the compound was called inactive in experiment [14], in [20], in experiment [15], in experiment [16] and in [18]. For the same compound, in experiment [4], the AC50 was 108 µM (active).

As for `CN(C)[C@@H]1C(=O)C(C(N)=O)=C(O)[C@@]2(O)C(=O)C3=C(O)c4c(O)cccc4[C@@](C)(O)[C@H]3[C@H](O)[C@@H]12`, the result in [1], in [2], in experiment [3], in experiment [4], in experiment [5] and in experiment [6] was inactive. In addition, the call in [7], in experiment [8], in experiment [9], in [10], in experiment [11] and in experiment [12] was inactive. Moreover, the call in experiment [14], in [15], in experiment [16] and in experiment [18] was inactive. In addition, the AC50 in experiment [14] is 66.3 µM (active) and 37.9 µM (active); in experiment [16], 71.1 µM (active).
